# GDH-TPI counter: GDH-TPI coupled enzyme inhibition counter-screen; GDH-TPI coupled enzyme counterscreen, NADH absorbance; inhibition, % at 4.8 µM; 360,000 compounds, 1.2% hits; AID 588335; in the data active means inhibition above about 30%;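 further: 0% = DMSO wells and 100% = wells lacking the enzyme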
# Mtb betalactam: beta-lactam sensitization of Mtb H37Rv | M. tuberculosis H37Rv growth with meropenem, percent inhibition | inhibition, % at 25 µM | 330,000 compounds, 0.27% hits | AID 434955; call rule not given here;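 further: growth measured after seven days incubation then overnight dye step; 0% = bacteria only wells and 100% = bacteria with antibiotic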
# Mtb FBA inh: inhibits M. tuberculosis FBA enzyme; P9WQA3; purified M. tuberculosis FBA, fluorescence read-out; inhibition, % at 1 µM; 360,000 compounds, 2.3% hits; AID 588726; in the data active means inhibition above about 27%;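 further: 0% = vehicle and 100% = reference inhibitor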
# Mtb UGM inh: Mtb UDP-galactopyranose mutase inhibition. purified UGM, fluorescence polarization probe displacement. 320,000 compounds, 0.06% hits. P9WIQ1. AID 504406. inhibition, % at 10 µM; in the data active means inhibition above about 10%, passing the limit was not always enough
# SSB-PriA inh: K. pneumoniae PriA-SSBct interaction inhibition. AlphaScreen SSBct-PriA binding, biotinylated peptide. inhibition, % at 33 µM. 430,000 compounds, 0.6% hits. AID 1272365; in the data active means inhibition mostly above about 37%, no sharp cut-off; inactive means mostly below about 20%;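 further: plate controls were negative control peptide for no effect and reference peptide for full effect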
# Rv3671c protease: inhibitors of M. tuberculosis serine protease Rv3671c | P9WHR9 | inhibition, % at 5.96 µM | 320,000 compounds, 0.048% hits; in the data active means inhibition above about 38%;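 further: extracellular domain of Rv3671c used as enzyme; 0% = enzyme with DMSO and 100% = no enzyme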
# Target sequence (P9WHR9 whole entry, looked up, the tested form may be a part): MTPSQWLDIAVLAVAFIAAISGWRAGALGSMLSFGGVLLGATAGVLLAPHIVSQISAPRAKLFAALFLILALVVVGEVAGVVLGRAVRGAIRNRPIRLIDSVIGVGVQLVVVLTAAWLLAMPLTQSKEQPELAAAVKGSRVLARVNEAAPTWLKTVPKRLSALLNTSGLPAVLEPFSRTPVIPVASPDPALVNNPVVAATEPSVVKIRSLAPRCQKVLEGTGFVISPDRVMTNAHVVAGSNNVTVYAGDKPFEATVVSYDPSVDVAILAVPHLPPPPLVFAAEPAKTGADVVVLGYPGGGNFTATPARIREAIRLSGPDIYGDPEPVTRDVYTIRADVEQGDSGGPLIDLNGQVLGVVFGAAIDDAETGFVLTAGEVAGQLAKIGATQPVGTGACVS
# * hit, by the source's call; ? = inconclusive; . = not tested or not shown; + = active, no number; ! = a repeat was not active. This is a sample that favours compounds with a hit; in the whole collection about 3.2% have one here.
SMILES,GDH-TPI counter,Mtb betalactam,Mtb FBA inh,Mtb UGM inh,SSB-PriA inh,Rv3671c protease
Cc1onc(-c2ccccc2)c1C(=O)NC(=S)NNC(=O)c1ccc(O)cc1O,24,?,-1,7,31,3
COc1cc2c(cc1NCc1ccc3c(c1)OCO3)oc1ccccc12,15,74,21,-1,21,11
O=C(NCCn1nc(-c2ccccc2)ccc1=O)c1c(F)cccc1Cl,.,.,.,.,-4,.
O=C(NCc1ccco1)c1cc2ccccc2o1,2,2,-2,2,-4,-1
Cc1ccn2c(=O)c(NC(=O)c3ccc4c(c3)OCO4)c(C)nc2c1,31*,.,0,.,.,.
CCCc1ccc(C(=O)N2CCc3ncncc3C2)cc1,.,.,.,.,-6,.
Cc1ccc(Cc2nnc(NC(=O)c3ccc(S(=O)(=O)N(C)C4CC4)cc3)o2)cc1C,.,.,.,.,11,.
Cc1cc(C)cc(N(CC(=O)NC2CCCC2)C(=O)CCC(=O)Nc2cc(C)ccn2)c1,8,1,-1,0,-1,-2
Cn1c2ccccc2c(=O)c2c(=O)n(C3CCCCC3)c(-c3ccco3)nc21,17,-4,1,-1,6,-1
C=CCn1c(-c2ccccc2)nc(=S)c2c1CC(C)(C)OC2,35*,-3,-2,0,-5,-9
CCn1c(NCc2cccs2)nc2ccccc21,9,-8,1,0,-24,-6
CCCC1=[N+](CC(=O)c2ccccc2)CCn2c(C)ccc21,35*,4,-4,-1,5,7
O=[N+]([O-])c1ccc(Nc2ccccc2O)c2nonc12,8,95,-15,3,41*,.
Nc1ccc(N=Nc2ccccc2)c(N)n1,14,2,-14,.,56*,4
COc1ccc(Nc2ccnc3ccccc23)cc1,32*,-2,0,-2,-7,0
COc1ccc(C2c3c(cc(C)n(CCN4CCOCC4)c3=O)OC(=N)C2C#N)c(OC)c1OC (centres undefined),.,.,.,.,-11,.
COC(=O)Cn1c(=NC(=O)c2ccc(OC)cc2)sc2cc(OC)ccc21,36*,-1,11,1,-4,-12
CCNc1cc(C)nc(N2CCN(C(=O)c3ccccc3Br)CC2)n1,.,.,.,.,-15,.
Cc1cc(C)c(S(=O)(=O)n2c([N+](=O)[O-])cnc2C)cc1C,6,12,0,10*,-8,2
COc1ccccc1-c1c(C)oc2c(CN3CCCCC3C)c(O)ccc2c1=O (centres undefined),20,-2,145*,-2,-15,9
O=C(NNc1ccc(C(F)(F)F)cc1[N+](=O)[O-])c1ccc(NS(=O)(=O)c2ccc(F)cc2)cc1,0,17,-4,3,60*,11
O=C(Nc1ncn[nH]1)c1cccc(S(=O)(=O)N2CCCCCC2)c1,.,.,.,.,-11,.
Cc1ccc2nc(N(CCCN(C)C)C(=O)c3cc(-c4cccs4)nc4ccccc34)sc2c1,0,100,25,1,44*,1
COc1cccc(N(C(=O)c2snc(C(N)=O)c2N)C(C(=O)NCc2ccccc2)c2ccc(O)cc2)c1 (centres undefined),8,4,13,1,0,-24
O=C(CN1CCN(Cc2ccccc2)CC1)N/N=C\C=C/c1ccco1,43*,48,0,2,.,-3
SMILES,GDH-TPI counter,Mtb betalactam,Mtb FBA inh,Mtb UGM inh,SSB-PriA inh,Rv3671c protease
COc1ccc(Br)cc1C(=O)N/N=C/c1ccc([N+](=O)[O-])cc1,4,4,2,-1,.,4
CN1C=CC=C/C1=C(\C#N)c1nc2ccccc2[nH]1,18,2,-12,1,6,1
O=C(CSc1nccn2nc(-c3ccc(Cl)cc3)cc12)NC1CCCCC1,.,.,.,.,2,.
Nc1cccc(-c2cccc3nncn23)c1,20,.,2,.,.,.
Cc1c2c(n3c(nc4ccccc43)c1C#N)N(CCN1CCOCC1)CC2,10,14,+,2,1,-1
COc1ccc2sc(-c3ccc(N(C)C)cc3)c(C#CC(C)(C)O)c2c1,23,.,+,2,34,12
Cc1cc(N/N=C/c2ccc(O)cc2O)nc(N2CCOCC2)n1,69*,5,-8,-2,.,3
NC(=O)c1ccccc1OCC#CCNC(=O)CCc1ccccc1,.,.,.,.,-16,.
CCOCC(=O)NC[C@H](OC)c1ccc(C)s1,.,.,.,.,-15,.
CN(C(=O)CCc1ccccc1)c1nnc(-c2ccncc2)s1,1,-10,6,1,-1,-11
O=C(/C=C/c1cccs1)Nc1ccncc1,36*,2,-2,0,2,-5
O=C(N/N=C\c1ccc(-c2ccc(F)cc2)o1)c1ccncc1,.,.,.,.,-3,.
O=[N+]([O-])c1cc(C(F)(F)F)ccc1NC1CCN(Cc2ccccc2)C1 (centres undefined),0,2,3,1,43*,0
Cn1cccc1[C@H](CNC(=O)Cc1cccc2ccccc12)N1CCOCC1,.,.,.,.,0,.
CCn1nnc2c(Nc3ccc(Br)cc3F)ncnc21,.,.,.,.,-14,.
C=CCn1c(-c2cccs2)nc2nc3ccccc3nc21,25,-3,+,1,-16,-5
O=C(/C=C/c1ccco1)NC(=S)Nc1ccccn1,40*,?,1,-3,-8,-2
Cc1cc(OCC(=O)N2CCC(C(=O)O)(c3ccccc3)CC2)c2c(C)cc(=O)oc2c1,2,3,10,1,-4,-10
CCOC(=O)c1ccc(NC(=O)CSc2nnc(NC(=O)Cc3ccc(OC)cc3)s2)cc1,.,.,.,.,6,.
CN(C)c1ccc2cc(S(=O)(=O)O)cc(O)c2c1,15,.,169*,.,12,.
CCOc1ccc(Nc2nc3ccccc3n3cnnc23)cc1,32*,-4,-1,.,-5,0
CC(=O)c1ccc([N+](=O)[O-])cc1,0,-5,2,1,-1,-1
COc1ccc(-c2cn3c(n2)CCC3)cc1,-10,-4,19,2,-5,3
O=C(Oc1ccc(Cl)c2cccnc12)c1ccco1,3,100,0,2,52*,12
COc1cc(C(=O)NCCNc2nc3c(C)cccc3cc2C#N)cc(OC)c1OC,-1,.,1,.,.,.
SMILES,GDH-TPI counter,Mtb betalactam,Mtb FBA inh,Mtb UGM inh,SSB-PriA inh,Rv3671c protease
CC(=O)Nc1ccc(C(C#N)=Cc2ccc(N(C)CCC#N)cc2)cc1,31*,.,-3,.,.,.
OC1c2cc(Br)ccc2N=C2CCCCCN21 (centres undefined),5,.,5,.,.,.
Cc1cc(-c2ccc(C(=O)O)s2)c[nH]c1=O,.,.,.,.,7,.
CCOc1ccc(NC(=O)Nc2ccc(Br)cn2)cc1,14,2,-4,-4,82*,6
CCc1ccc(NC(=O)CSc2ncc(S(=O)(=O)c3ccc(C)cc3C)c(=O)[nH]2)cc1,.,.,.,.,69*,.
COc1cc(-c2nc3ccc(C)cn3c2NCc2ccccc2)ccc1SC1CCCCC1,12,98,39*,-1,20,5
COc1ccc(-c2ccc(C(=O)NC3CCCCC3)c3occc23)c(C)c1,3,.,15,.,.,.
Cc1cc(C(=O)NN=Cc2c(CO)cnc(C)c2O)c2ccccc2n1,.,.,.,.,40*,.
O=S(=O)(c1cccs1)N1CN(Cc2ccco2)c2nc3ccccc3nc21,14,-7,21,0,5,21
COc1cccc(-c2ccc(C#N)c(OC(=O)c3c(Cl)cccc3Cl)n2)c1,7,-4,10,-1,6,-17
CCCN1CCCc2cc(CCNS(=O)(=O)c3ccccc3F)ccc21,.,.,.,.,50*,.
CC(C)Cc1nc(C#N)c(N/N=C\c2c[nH]c3ccc(Br)cc23)o1,.,.,.,.,-4,.
